The source of these data is PubChem BioAssay (Tox21).

Results filed as inconclusive are left out. Active and inactive are the calls of the source. Unless noted, the call rests on the fitted dose curve.

A short description of test [1]: Nuclear factor erythroid 2-related factor 2/antioxidant responsive element (Nrf2/ARE) small molecule agonists: qHTS cell viability counter screen in human keratinocytes (AID 1919968; active means well fitted curve in the direction sought with a large enough effect in the repeat runs; an effect the other way counts as inactive or inconclusive; further: nearly all actives have a fitted effect of over 55% in size; further: potency means the concentration at half of the fitted maximal effect). Put shortly: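 Parallel cytotoxicity read: KeratinoSens HaCaT cells, compound treatment 23 h, viability by CellTiter-Fluor fluorescence 1 h post-reagent.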
The nature of test [2]: Nuclear factor erythroid 2-related factor 2/antioxidant responsive element (Nrf2/ARE) small molecule agonists: luciferase reporter gene qHTS assay in human keratinocytes (AID 1919969). Further: nearly all actives have a fitted effect of over 35% in size. Further: potency means the concentration at half of the fitted maximal effect.
For test [3], the target named is Gonadotropin-releasing hormone receptor (Homo sapiens) (UniProt P30968). The test is described as follows: Human gonadotropin-releasing hormone receptor (GnRHR) small molecule agonists, calcium flux assay in GnRHR-HEK293 cells (AID 1920063). Further: nearly all actives have a fitted effect of over 35% in size. Further: potency means the concentration at half of the fitted maximal effect. Put shortly: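 Calcium flux, agonist mode, human GnRHR stably integrated in HEK293; dye 1 h at 37 C before compound; Ex/Em=480/540 kinetic read, 3 min; 15 concentrations, triplicate.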
For orientation: Calcium flux is commonly read through the fluorescence of an indicator in the cells.

Test [4] is described as follows: G protein-coupled receptor (GPCR) small molecule agonists, calcium flux assay: HEK293 wild type cell line counter screen (AID 1920065). The essentials:
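Non-specific calcium responders were flagged by adding DMSO-dissolved compounds to dye-loaded cells and reading 480/540 nm fluorescence each second for 3 min; ATP served as positive control.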

Test [5] in a line: p53 small molecule agonists, cell-based qHTS assay with human liver microsomes (AID 1963577). Further: potency means the concentration at half of the fitted maximal effect.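 On activation: p53 response element beta-lactamase reporter cells with liver microsomes plus NADPH.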 Put shortly:
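In this qHTS, p53 response-element beta-lactamase cells receive test compound together with a microsome/NADPH activating system (0.5 mg/mL final each) and are incubated 16 h at 37 C before LiveBLAzer fluorescence detection.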

Test [6] is described as follows: p53 small molecule agonists, cell-based qHTS assay with rat liver microsomes (AID 1963578). The essentials:
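Agonist mode in p53RE-bla reporter cells, with compounds co-incubated 16 h at 37 C alongside 0.5 mg/mL rat liver microsomes and 0.5 mg/mL NADPH (final), followed by a 2 h LiveBLAzer detection step.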
A general note: In qHTS, concentration-response curves come from the screen itself.

Test [7] in a line: p53 small molecule agonists, cell-based qHTS assay with human liver microsomes: qHTS cell viability counter screen (AID 1963579). Further: nearly all actives have a fitted effect of over 45% in size. Further: potency means the concentration at half of the fitted maximal effect. Put shortly:
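Metabolically activated exposure: compounds, human liver microsomes and NADPH (0.5 mg/mL final apiece) were added to p53RE-bla cells seeded 5 h earlier, left 16 h at 37 C, and then assessed for viability by CellTiter-Glo luminescence.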

A short description of test [8]: p53 small molecule agonists, cell-based qHTS assay with rat liver microsomes: qHTS cell viability counter screen (AID 1963580). Further: nearly all actives have a fitted effect of over 45% in size. Further: potency means the concentration at half of the fitted maximal effect. Put shortly: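 Counter screen for cytotoxicity under metabolic activation: rat liver microsomes and NADPH, 0.5 mg/mL final each, added with compounds to p53RE-bla HCT-116 cells; 16 h at 37 C, then ATP luminescence read.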
Test [9] in a line: p53 small molecule agonists, cell-based qHTS assay: qHTS cell viability counter screen (AID 1963581). Further: nearly all actives have a fitted effect of over 45% in size. Further: potency means the concentration at half of the fitted maximal effect. The essentials:
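Multiplexed with the reporter read, a CellTiter-Glo step (30 min, room temperature) gauges ATP-based viability of HCT-116 p53RE-bla cells after 16 h compound incubation at 37 C.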

Test [10] is described as follows: cAMP Responsive Elements (CRE) small molecule agonists, cell-based qHTS assay (AID 1963590). Put shortly: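 Quantitative HTS for CRE agonists: HEK 293T CRE-bla cells, overnight plating, 3 h compound incubation at 37 C/5% CO2, then 2 h room-temperature LiveBLAzer B/G FRET substrate loading.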
Test [11] can be described thus: cAMP Responsive Elements (CRE) small molecule antagonists, cell-based qHTS assay (AID 1963591; active means well fitted inhibition curve with a large enough effect in the signal ratio in the repeat runs, not every such curve was filed as active; the % refers to the signal ratio). The essentials:
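Fluorescence intensity from cleaved LiveBLAzer B/G substrate (2 h, room temperature) quantified CRE-bla activity in HEK 293T cells exposed 3 h to compound with 0.25 uM final NKH477.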

Test [12] concerns the target Beta-2 adrenergic receptor (Homo sapiens) (UniProt P07550). The test is described as follows: Adrenergic beta2 receptor (ADRB2) small molecule antagonists, cell-based qHTS assay (AID 1963592). Further: nearly all actives have a fitted effect of over 50% in size. Further: potency means the concentration at half of the fitted maximal effect. Put shortly:
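Assay format: CHO-ADRB2 cells, 18-20hr seeding at 37C/5% CO2, then compound plus 1nM isoproterenol agonist mix for 0.5hr RT. Homogeneous time-resolved fluorescence cAMP detection after 1hr, expressed as 665/615 nm ratio.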

The target in test [13] is D(2) dopamine receptor (Homo sapiens) (UniProt P14416). The test is described as follows: Dopamine D2 receptor (DRD2) small molecule agonists, cell-based qHTS assay (AID 1963594). Further: nearly all actives have a fitted effect of over 35% in size. The essentials: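 HEK293 cells stably expressing DRD2 were cultured 24 h at 37 C, then given Ro20-1724 (0.1 mM final) and compounds for 10 min at room temperature. NKH477 (200nM) was then added for 30 min. cAMP was read by HTRF.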

For test [14] the target is unchanged. The test is described as follows: Dopamine D2 receptor (DRD2) small molecule antagonists, cell-based qHTS assay (AID 1963595; active means well fitted inhibition curve with a large enough effect in the signal ratio in the repeat runs, with a control signal flat; the % refers to the signal ratio). Put shortly:
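HEK293 cells stably expressing DRD2 were preincubated with 0.1 mM Ro20-1724, then with compound for 10 min at room temperature. Cells were stimulated with 200 nM NKH477 plus 12 nM quinpirole for 30 min, and cAMP was read by HTRF.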

The nature of test [15]: p53 small molecule agonists, cell-based qHTS assay (AID 1963582; active means well fitted activation curve with a large enough effect in the signal ratio in the repeat runs, not every such curve was filed as active; the % refers to the signal ratio). Put shortly:
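Beta-lactamase reporter cells (p53RE-bla) treated with compounds for 16 h at 37 C; FRET substrate, 2 h, room temperature; fluorescence intensity.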

In test [16] the target is 5-hydroxytryptamine receptor 2A (Homo sapiens) (UniProt P28223). The test is described as follows: 5-hydroxytryptamine receptor 2A (HTR2A) small molecule antagonists, cell-based qHTS assay (AID 1963586). Further: nearly all actives have a fitted effect of over 45% in size. The essentials: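 CHO cells stably expressing human HTR2A were plated for 18 h at 37 C, then loaded with calcium dye for 1 h. Compounds were preincubated 5 min at room temperature before DOI (4 nM solution) was added. Kinetic fluorescence was read for 3 min.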

Test [17] shares this target. The test is described as follows: 5-hydroxytryptamine receptor 2A (HTR2A) small molecule agonists, cell-based qHTS assay (AID 1963587). Further: nearly all actives have a fitted effect of over 30% in size. Further: potency means the concentration at half of the fitted maximal effect. Put shortly: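 HTR2A-CHO cells, plated 18 h at 37 C/5% CO2, dye-loaded 1 h at 37 C; compounds in DMSO added by pin tool (agonist mode). Intracellular calcium flux read as kinetic fluorescence on FDSS over 2 min at 1 s intervals.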
For test [18], the target named is KiSS-1 receptor (Homo sapiens) (UniProt Q969F8). The test is described as follows: Human kisspeptin (KISS1R) small molecule agonists, calcium flux assay in KISS1R-HEK293 cells (AID 1920064; active means well fitted curve in the direction sought with a large enough effect in the repeat runs; an effect the other way counts as inactive or inconclusive). Put shortly:
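Triplicate 15-concentration series were applied to dye-loaded human KISS1R HEK293 cells, and agonist-evoked calcium fluorescence was captured for 3 min.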

Test [19] addresses Muscarinic acetylcholine receptor M1 (Homo sapiens) (UniProt P11229). The test is described as follows: Cholinergic receptor muscarinic 1 (CHRM1) small molecule antagonists, cell-based qHTS assay (AID 1963588). Further: nearly all actives have a fitted effect of over 40% in size. Further: potency means the concentration at half of the fitted maximal effect. Put shortly:
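Compounds were tested at 15 concentrations in three independent runs. Dye-loaded CHRM1-CHO cells were exposed 5 min at room temperature before stimulation by acetylcholine added at 50nM. Intracellular calcium was read kinetically on FDSS for 3 min.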

For test [20] the target is unchanged. The test is described as follows: Cholinergic receptor muscarinic 1 (CHRM1) small molecule agonists, cell-based qHTS assay (AID 1963589). Further: nearly all actives have a fitted effect of over 35% in size. Put shortly:
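qHTS, 15-point titration, 3 independent runs: compounds pin-transferred onto dye-loaded CHRM1-CHO cells (human M1), calcium fluorescence followed every second to detect agonism.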

Sequence of D(2) dopamine receptor (Homo sapiens) (P14416 whole entry, looked up): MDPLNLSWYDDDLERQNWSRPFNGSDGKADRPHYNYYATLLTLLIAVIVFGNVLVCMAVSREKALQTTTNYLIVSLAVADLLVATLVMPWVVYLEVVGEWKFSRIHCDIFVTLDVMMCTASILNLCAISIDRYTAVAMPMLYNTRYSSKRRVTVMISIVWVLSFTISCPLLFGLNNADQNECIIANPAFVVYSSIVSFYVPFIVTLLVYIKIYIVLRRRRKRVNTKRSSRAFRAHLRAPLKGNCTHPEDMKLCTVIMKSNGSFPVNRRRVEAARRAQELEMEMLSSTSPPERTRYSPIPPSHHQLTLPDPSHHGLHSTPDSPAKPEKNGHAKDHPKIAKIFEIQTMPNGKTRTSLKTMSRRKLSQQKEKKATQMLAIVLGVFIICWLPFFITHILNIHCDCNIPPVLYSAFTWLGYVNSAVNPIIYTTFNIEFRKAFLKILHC
Sequence of KiSS-1 receptor (Homo sapiens) (Q969F8 whole entry, looked up): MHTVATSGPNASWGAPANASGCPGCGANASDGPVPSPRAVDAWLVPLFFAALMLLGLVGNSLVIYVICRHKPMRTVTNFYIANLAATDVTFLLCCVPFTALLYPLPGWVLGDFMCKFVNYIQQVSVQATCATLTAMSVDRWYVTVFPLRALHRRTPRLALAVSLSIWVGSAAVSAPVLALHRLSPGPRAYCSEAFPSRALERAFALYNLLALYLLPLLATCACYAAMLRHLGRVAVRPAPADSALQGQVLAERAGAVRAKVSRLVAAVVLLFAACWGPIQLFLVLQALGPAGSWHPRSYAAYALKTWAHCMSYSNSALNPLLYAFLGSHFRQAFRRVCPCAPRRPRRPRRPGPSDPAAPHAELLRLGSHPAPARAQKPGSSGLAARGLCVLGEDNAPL
Sequence of Muscarinic acetylcholine receptor M1 (Homo sapiens) (P11229 whole entry, looked up): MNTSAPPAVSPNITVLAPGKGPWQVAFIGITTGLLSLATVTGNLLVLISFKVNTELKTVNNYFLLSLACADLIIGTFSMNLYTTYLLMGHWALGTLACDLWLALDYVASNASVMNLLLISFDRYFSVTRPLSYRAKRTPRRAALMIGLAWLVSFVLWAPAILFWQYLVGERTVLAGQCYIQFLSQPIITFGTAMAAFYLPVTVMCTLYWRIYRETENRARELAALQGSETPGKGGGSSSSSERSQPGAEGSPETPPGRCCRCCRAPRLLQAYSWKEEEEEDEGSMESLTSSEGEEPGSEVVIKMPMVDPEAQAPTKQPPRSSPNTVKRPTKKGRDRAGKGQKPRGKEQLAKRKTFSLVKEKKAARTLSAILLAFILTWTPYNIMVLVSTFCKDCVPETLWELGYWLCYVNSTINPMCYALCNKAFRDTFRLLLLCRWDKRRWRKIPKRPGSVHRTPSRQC
Sequence of Beta-2 adrenergic receptor (Homo sapiens) (P07550 whole entry, looked up): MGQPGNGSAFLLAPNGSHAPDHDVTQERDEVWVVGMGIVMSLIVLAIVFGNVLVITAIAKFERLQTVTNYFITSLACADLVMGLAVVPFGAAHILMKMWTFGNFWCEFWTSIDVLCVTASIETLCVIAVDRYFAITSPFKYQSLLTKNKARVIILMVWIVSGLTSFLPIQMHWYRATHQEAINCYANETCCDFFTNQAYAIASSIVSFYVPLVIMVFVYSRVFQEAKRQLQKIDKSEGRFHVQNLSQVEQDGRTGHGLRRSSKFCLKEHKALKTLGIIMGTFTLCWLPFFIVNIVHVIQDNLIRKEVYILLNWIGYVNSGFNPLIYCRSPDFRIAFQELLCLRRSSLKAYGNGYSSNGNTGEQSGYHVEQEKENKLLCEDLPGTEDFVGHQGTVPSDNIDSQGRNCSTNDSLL
Sequence of Gonadotropin-releasing hormone receptor (Homo sapiens) (P30968 whole entry, looked up): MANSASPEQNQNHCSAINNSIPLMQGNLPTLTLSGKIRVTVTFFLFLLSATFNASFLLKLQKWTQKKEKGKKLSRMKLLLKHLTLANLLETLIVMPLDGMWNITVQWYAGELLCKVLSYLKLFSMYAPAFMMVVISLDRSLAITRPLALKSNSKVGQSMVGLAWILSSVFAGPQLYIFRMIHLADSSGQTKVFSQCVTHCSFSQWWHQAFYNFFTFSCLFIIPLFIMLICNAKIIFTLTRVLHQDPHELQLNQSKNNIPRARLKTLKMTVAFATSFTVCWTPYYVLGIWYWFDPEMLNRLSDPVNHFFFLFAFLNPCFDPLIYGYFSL
Sequence of 5-hydroxytryptamine receptor 2A (Homo sapiens) (P28223 whole entry, looked up): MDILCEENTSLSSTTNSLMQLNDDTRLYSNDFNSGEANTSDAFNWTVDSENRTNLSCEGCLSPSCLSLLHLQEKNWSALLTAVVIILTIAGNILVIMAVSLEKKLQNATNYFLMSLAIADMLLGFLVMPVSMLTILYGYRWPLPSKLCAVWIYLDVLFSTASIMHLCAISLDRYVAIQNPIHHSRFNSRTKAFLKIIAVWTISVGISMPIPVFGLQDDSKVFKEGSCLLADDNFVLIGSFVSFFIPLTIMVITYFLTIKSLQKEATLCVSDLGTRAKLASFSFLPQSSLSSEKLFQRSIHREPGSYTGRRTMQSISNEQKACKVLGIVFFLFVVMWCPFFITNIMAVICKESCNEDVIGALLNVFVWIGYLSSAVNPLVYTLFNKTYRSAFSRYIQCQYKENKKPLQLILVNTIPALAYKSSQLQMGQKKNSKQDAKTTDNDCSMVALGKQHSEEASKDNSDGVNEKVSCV

In the case of `CC(N)=S`, the Potency entry in test [1], in test [2], in test [3], in test [4], in test [5] and in [6] was “inactive” each time. Besides, the Potency result in test [7], in test [8], in [9], in test [10], in [11] and in [12] was “inactive” throughout. Besides, the Potency entry in test [13] and in [14] was “inactive” throughout.
As to `CC(O)(CS(=O)(=O)c1ccc(F)cc1)C(=O)Nc1ccc(C#N)c(C(F)(F)F)c1` (stereo unspecified), the Potency entry in [1], in test [2], in test [3], in test [4], in test [5] and in test [7] was “inactive” throughout. Moreover, the Potency entry in test [8], in [9], in test [15], in test [11], in test [12] and in [13] was “inactive” each time.
Consider `CNC(=O)Oc1ccc(N(C)C)c(C)c1`, for which the Potency result in test [1], in [3], in test [4], in test [7], in [8] and in test [9] was “inactive” throughout. Further, the Potency entry in [15], in [16], in [17], in test [10], in [11] and in test [13] was “inactive” each time. Moreover, the Potency entry in [14] was “inactive”. Also, the values for the Potency in test [2] and in test [5] were 24.3 µM (active) and 10.2 µM (active), respectively.
For the molecule `CC(C)(C)c1cc([N+](=O)[O-])cc([N+](=O)[O-])c1O`, the Potency in [1] is 13.6 µM (active); in test [2], 30.5 µM (active); in [3], 38.8 µM (active). The Potency result in test [18], in [7], in test [8], in test [16], in test [17] and in [19] was “inactive” in each case. Further, the Potency result in test [20], in test [12] and in test [13] was “inactive” each time.
With `COc1cc(CC(C)N)cc2c1OCO2` (stereo unspecified), the Potency entry in test [1], in [2], in test [3], in test [4], in [5] and in test [6] was “inactive” throughout. Further, the Potency result in test [7], in test [8], in test [9], in test [15], in test [20] and in test [10] was “inactive” each time. Besides, the Potency entry in [11], in [13] and in test [14] was “inactive” in each case. The Potency was 1.44 µM (active) in test [17], 15.6 µM (active) in test [19] and 32 µM (active) in test [12].
In the case of `O=C(NC(O)C(Cl)(Cl)Cl)NC(O)C(Cl)(Cl)Cl` (stereo unspecified), the Potency result in test [1], in test [2], in test [3], in test [18], in [9] and in test [16] was “inactive” in each case. The Potency result in test [17], in [20], in test [10], in [11], in test [12] and in test [13] was “inactive” throughout. In addition, the Potency result in test [14] was “inactive”.
With `COP(N)(=S)Oc1ccccc1C(=O)OC(C)C` (stereo unspecified), the Potency entry in test [1], in test [2], in test [3], in [4], in test [7] and in [8] was “inactive” each time. The Potency entry in test [9], in test [15], in test [16], in test [17], in [19] and in [20] was “inactive” throughout. The Potency result in test [10], in [12], in test [13] and in test [14] was “inactive” in each case. In addition, the Potency in test [5] is 18.2 µM (active).
Turning to `[Hg+2].[I-].[I-]`, the Potency is 4.33 µM (active) in [1]; 1.22 µM (active) in [2]; 43.6 µM (active) in [3]; 4.58 µM (active) in [7]; 12.9 µM (active) in test [8]; 18.2 µM (active) in test [9]. The Potency in test [17] was 49 µM (active). In addition, the Potency result in test [4], in test [5], in test [6], in [16] and in test [19] was “inactive” each time.
Consider `CCCSP(=S)(OCC)Oc1ccc(Cl)cc1Cl` (stereo unspecified), for which the Potency result in test [1], in test [3], in [18], in test [7], in [8] and in test [16] was “inactive” throughout. The Potency result in test [17], in test [20], in test [11], in [12], in test [13] and in [14] was “inactive” throughout. In [2], the Potency was 61.1 µM (active).
